Shown are actives, neighbours in structure and some others; about 19% of the full set was active somewhere.
DT40 TDP1 CPT – DT40-hTDP1 cell growth loss with CPT | Potency, µM (doses to about 46.2 µM), for the others: at the top dose activity change, negative = growth inhibition, usual class: inhibitors | chicken DT40 Tdp1-/-;hTDP1 cells + 20 nM CPT, ATP luminescence, 48 h | AID 686979 | 420,000 compounds, 12% hits; also: potency is read from the fitted curve at half-maximal effect; nearly all actives have a fitted effect of over 55% in size
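Chicken DT40 Tdp1-/- cells stably complemented with human TDP1 were seeded at 400 cells/well in medium containing 20 nM camptothecin, exposed to pin-transferred compounds, and grown at 37 °C for at least 48 hr. Viability was read as ATP luminescence.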
DT40 TDP1 no CPT – qHTS for Inhibitors of human tyrosyl-DNA phosphodiesterase 1 (TDP1): qHTS in cells in absence of CPT; 420,000 compounds, 15% hits; Potency, µM (highest dose often 46.2 µM), for the others: at the top dose activity change, negative = growth inhibition, hits mostly inhibitors; DT40 Tdp1-/- hTDP1 cells, no CPT, ATP luminescence, 48 h; also: potency is read from the fitted curve at half-maximal effect; nearly all actives have a fitted effect of over 55% in size
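Cells were dispensed at 400 per well, compounds added by pin tool, plates incubated ≥48 hr at 37 °C, then CellTiter-Glo added for 30 min at room temperature before luminescence reading. Line: DT40 Tdp1-/- complemented with hTDP1; camptothecin omitted.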
ELG1 repair inh – blocks ELG1-dependent DNA repair in HEK293T cells | HEK293T ELG1-luciferase reporter, luminescence, 16 h; DNA damage induced by 5-fluorouridine | Potency, µM (top dose mostly 46.1 µM), without a hit: at the top dose activity change, negative = inhibition, hits mostly inhibitors | 330,000 compounds, 2.3% hits; also: potency is read from the fitted curve at half-maximal effect; nearly all actives have a fitted effect of over 55% in size
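Cells (2,000 per well) received 5-fluorouridine plus test compound or DMSO and were incubated 16 hr at 37 °C, 5% CO2. Luciferase activity was read by luminescence 30 min after ONE-Glo addition; signal suppression marked inhibition of damage-induced ELG1 function.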
TDP1 inh – inhibitors of human tyrosyl-DNA phosphodiesterase TDP1 | Potency, µM (top dose mostly 130 µM), without a hit: top-dose activity change, negative = inhibition, actives largely listed as inhibitors | Q9NUW8 | recombinant TDP1, AlphaScreen DNA substrate cleavage | 350,000 compounds, 0.28% hits; also: potency is read from the fitted curve at half-maximal effect; nearly all actives have a fitted effect of over 40% in size
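Recombinant E. coli-expressed Tdp1 (1 nM) preincubated with compound 15 min at RT, then 5'-biotin/3'-phosphotyrosine-FITC DNA substrate (15 nM) added for 5 min. AlphaScreen beads (10 ug/ml) added, 10 min RT; tyrosine-FITC cleavage read as signal loss.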
Giardia killer – Giardia lamblia killing; Giardia lamblia trophozoite viability; activity change, % at 7.66 µM, hits read low; 340,000 compounds, 0.15% hits; in the data active = activity change below about -80%; inconclusive = between about -30% and that limit;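 also: parasites exposed to compound for two days anaerobically before the ATP read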
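Trophozoite viability was measured as ATP-dependent luminescence, read 15-30 min after reagent addition. Before that, parasites at 100 cells/well were exposed to compounds for 48 h, anaerobically, at 37 deg C.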
IL-1B inflam inh – inflammasome signaling inhibition, IL-1 beta readout; AID 743279; 360,000 compounds, 4.7% hits; THP-1 LPS/ATP IL-1B secretion, AlphaLISA, 16 h; hits give low values; activity change, % at 57.5 µM; in the data active = activity change below about -50%; inconclusive = mostly about -30% to -49%
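THP-1 cells pretreated 1 hr with compounds (up to 57.5 uM final), then stimulated with LPS (250 ng/mL final) plus ATP (1.25 mM final); secreted IL-1B measured by AlphaLISA after 16 hr, decreased signal indicating inhibition.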
* hit, by the source's call; ? = inconclusive; · = not tested or not shown; [ ] = another dose, or the depositor's remark. Unless noted, calls follow the shape of the dose curve; as a rule, active = well fitted curve in the direction sought with a large enough effect; inconclusive = small, poorly fitted or top-dose-only effect, or another doubt; inactive = no such curve, though single readings can be large; an effect the other way counts as inactive or inconclusive. % is scaled to controls: 0 for no effect and ±100 for the full control effect.

SMILES	DT40 TDP1 CPT	DT40 TDP1 no CPT	ELG1 repair inh	TDP1 inh	Giardia killer	IL-1B inflam inh
C[C@]12C[C@@](C)(C=C1/C=C/c1ccc(F)cc1)C(=O)C[C@H]2c1ccc(F)cc1	·	·	·	-5%	·	·
O=C(CN1C(=O)NC2(CCCC2)C1=O)OCc1ccc(Cl)c(Cl)c1	16µM*	21µM*	?	·	-7	-1
CCOc1ccc(CCNC(=O)c2cc3cccc4c3n2CCS4)cc1	9.2µM*	?	·	-3%	·	·
COc1cc(OC)cc(C(=O)N[C@H](C(=O)N2CCc3ccccc32)C(C)C)c1	?	?	-19%	0%	-3	25
CC(Cc1nnc(SCC(=O)O)n1N)c1ccccc1 (stereo unspecified)	21%	16%	5%	·	-6	4
CCNC(=O)Cn1c(-c2cccs2)cc2ccccc21	?	?	·	-5%	·	·
N#Cc1ccc(-c2csc(NC(=O)/C=C/c3cccs3)n2)cc1	13µM*	10µM*	?	-1%	-8	-5
COc1ccc2c(C)cc(N3CCN(Cc4ccccc4)CC3)nc2c1	-9%	12%	19%	·	-8	-26
Cc1ccc(/C=C/c2nc3sc(C(=O)O)c(C)c3c(=O)[nH]2)cc1[N+](=O)[O-]	-3%	4%	23%	11µM*	-29	14
COc1ccc(OCCC(=O)OCC(=O)NCCc2ccccc2)cc1	12%	-19%	-11%	-1%	-9	-4
C=C(C)C(=O)Nc1ccc(OC(F)(F)C(F)F)c(NC(=O)C(=C)C)c1	0%	3%	-19%	13µM*	-13	-23
CC(=O)NC1=NC(=O)/C(=C/c2cn(C(C)=O)nc2-c2ccccc2)S1	?	?	21µM*	·	12	3
Cc1ccc(-c2nc3ccccn3c2NCc2ccc3c(c2)OCO3)cc1	21µM*	?	?	10%	2	?
C[C@@H]1C[C@@H]2[C@H]3CCC4=CC(=O)C=C[C@]4(C)[C@]3(F)[C@@H](O)C[C@]2(C)[C@@]1(O)C(=O)CO	·	·	·	9%[21 µM]	·	·
Cc1ccc2oc(C(=O)Nc3sc4c(c3C(=O)NCc3ccccc3)CCCC4)cc(=O)c2c1	?	?	·	9%	·	·
COc1ccc(S(=O)(=O)N2CCN(Cc3ccccc3OC)CC2)cc1	-25%	?	·	·	·	-8
O=C(NCCc1csc(-c2cccnc2)n1)c1cccc2ccccc12	16µM*	23µM*	?	9%	16	-1
COc1ccccc1NS(=O)(=O)c1cc(C(=O)N2CCCCCC2)ccc1C	-25%	?	-8%	0%	-5	-12
COc1cc(CCN2C(=O)N[C@@H](CCc3ccccc3)C(C(C)=O)=C2C)cc(OC)c1OC	?	23µM*	-9%	9%	?	-4
CCOc1ccccc1/C=N/Nc1cc(C)nc2ccc(C)cc12	2%	-27%	?	·	-10	-21
Cc1cc(N(CCO)CCO)ccc1N=Nc1cc(F)ccc1F	?	?	?	10%	6	-75*
O=C(CSCC(=O)OCC(=O)N1CCN(C(=O)c2ccco2)CC1)Nc1ccc(Cl)cc1	1%	-14%	·	·	·	9
Cc1ccn2cc(-c3ccc4c(c3)NC(=O)CO4)nc2c1	0%	-24%	?	-2%	-10	-13

Compound activity: PubChem BioAssay, National Center for Advancing Translational Sciences (NCATS)
